Compound activity deposited in PubChem BioAssay by National Center for Advancing Translational Sciences (NCATS).
Only some compounds are listed: those with a hit (about 12% of all), similar ones and a draw of the others.
G9a inh – qHTS Assay for Inhibitors of Histone Lysine Methyltransferase G9a; Histone-lysine N-methyltransferase EHMT2 (Homo sapiens), Q96KQ7; G9a H3K9 monomethylation, AlphaScreen, 2 h; Potency, µM (doses to about 102 µM), usual class: inhibitors; actives 8.8% (n = 350,000); AID 504332, 2011; also: nearly all actives have a fitted effect of over 75% in size
Target sequence (Q96KQ7 913-1193 limits assumed): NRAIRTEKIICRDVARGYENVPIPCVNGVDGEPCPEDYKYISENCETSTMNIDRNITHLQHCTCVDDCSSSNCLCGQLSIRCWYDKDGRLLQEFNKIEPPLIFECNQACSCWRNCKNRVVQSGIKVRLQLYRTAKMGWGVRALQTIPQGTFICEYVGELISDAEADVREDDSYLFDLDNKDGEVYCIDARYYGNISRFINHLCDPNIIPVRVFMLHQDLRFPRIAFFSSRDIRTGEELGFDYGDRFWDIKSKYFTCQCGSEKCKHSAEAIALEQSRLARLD
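Quantitative HTS format: methyltransferase activity on a biotin-tagged H3K9 peptide is measured by AlphaScreen, using a rabbit anti-monomethyl-H3K9 antibody with streptavidin donor and anti-IgG acceptor beads. Final levels are 20 nM enzyme, 500 nM peptide, 20 uM SAM; 2 h RT.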
JMJD2A Tudor – qHTS Assay for Inhibitors of JMJD2A-Tudor Domain; AlphaScreen JMJD2A-Tudor / H3K4me3 peptide binding; Lysine-specific demethylase 4A (Homo sapiens), O75164; actives 4.4% (n = 390,000); Potency, µM (titrated, usually from 114 µM), most hits filed as inhibitors; also: nearly all actives have a fitted effect of over 50% in size
HP1b chromo inh – HTS for Inhibitors of HP1-beta Chromodomain Interactions with Methylated Histone Tails | AID 540317, 2011 | Potency, µM (top dose mostly 114 µM), most hits filed as inhibitors | AlphaScreen HP1-beta / biotin-H3K9me3 peptide binding | actives 0.56% (n = 390,000); also: nearly all actives have a fitted effect of over 70% in size
Target sequence (P83916 whole entry, looked up): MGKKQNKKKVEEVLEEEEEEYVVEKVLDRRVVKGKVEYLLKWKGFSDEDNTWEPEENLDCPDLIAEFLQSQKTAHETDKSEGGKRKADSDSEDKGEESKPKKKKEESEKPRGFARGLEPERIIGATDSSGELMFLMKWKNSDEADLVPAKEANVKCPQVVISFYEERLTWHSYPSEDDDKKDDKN
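HP1-beta protein (50 nM final) preincubated 30 min at room temperature with biotinylated H3(1-18)K9me3 peptide (50 nM) in PBS pH 7.4, 0.01% Tween-20, then compound added for 30 min. AlphaScreen streptavidin donor/nickel chelate acceptor beads (10 ug/mL final), 30 min dark, luminescence read.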
Sfp PPTase inh – qHTS Assay for Inhibitors of Bacillus subtilis Sfp phosphopantetheinyl transferase (PPTase); Potency, µM, hits mostly inhibitors; actives 3.5% (n = 310,000); 4'-phosphopantetheinyl transferase ffp (Bacillus subtilis), Q9F4F7; Biochemical Sfp PPTase activity, qHTS;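 also: the enzyme is Sfp with the accession as filed and its product quenches rhodamine fluorescence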
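After 15 min at room temperature with compound, 15 nM Sfp received 5 uM rhodamine-CoA plus 12.5 uM BHQ-2-ybbR (50 mM Hepes pH 7.6, 10 mM MgCl2). Rate came from the fluorescence difference over 30 min, ex 525/em 598 nm.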
L3MBTL1 block – qHTS Assay for the Inhibitors of L3MBTL1. Lethal(3)malignant brain tumor-like protein 1 (Homo sapiens), Q9Y468. AlphaScreen L3MBTL1–H3K9me1 peptide binding. actives 0.66% (n = 230,000). Potency, µM (top dose mostly 57.1 µM), most hits filed as inhibitors; also: nearly all actives have a fitted effect of over 60% in size
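AlphaScreen assay: L3MBTL1 (50 nM final) was preincubated 30 min at room temperature with biotinylated H3(1-15)K9me1 peptide (75 nM final), then 30 min with library compounds; streptavidin donor and nickel chelate acceptor beads (10 ug/mL final) added, 30 min dark.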
BAZ2B block – qHTS Assay for Inhibitors of BAZ2B; AlphaScreen BAZ2B-H3K14Ac peptide displacement; Potency, µM (doses to about 114 µM), hits mostly inhibitors; actives 4.4% (n = 360,000); also: nearly all actives have a fitted effect of over 60% in size
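Complex of BAZ2B and biotin-H3K14Ac (50 nM apiece) forms over 30 min at RT, then faces library compounds up to 110 uM for another 30 min; AlphaScreen beads added, 20 min dark incubation, luminescence read.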
Numbers stand for hits; - = inactive; ? = inconclusive; . = not tested or not shown; [ ] = dose if it differs, or a comment. Calls follow the shape of the dose curve; as a rule, active = well fitted curve in the direction sought with a large enough effect; inconclusive = small, poorly fitted or top-dose-only effect, or another doubt; inactive = no such curve, though single readings can be large; an effect the other way counts as inactive or inconclusive.

SMILES	G9a inh	JMJD2A Tudor	HP1b chromo inh	Sfp PPTase inh	L3MBTL1 block	BAZ2B block
NNc1nc2sc3c(c2c(=O)n1C1CCCCC1)CCN(Cc1ccccc1)C3	50µM	-	-	-	-	-
COc1cccc(N=Nc2ccc3ccccc3c2O)c1	.	2.82µM	?	-	-	1.58µM
CCOc1cc(Cl)c(S(=O)(=O)n2ccnc2)cc1Cl	-	-	-	.	.	-
Cc1ccc(-n2c(C)cc(C3=NNC(=NC4CC4)SC3)c2C)cc1C	44.7µM	50.1µM	?	-	-	50.1µM
Cc1ccc(OCCn2c(C3CC(=O)N(Cc4ccc(F)cc4)C3)nc3ccccc32)c(C)c1 (stereo not drawn)	-	-	-	.	.	?
C#CCOc1c(Cl)cc(/C=C2/C(=O)ON=C2C)cc1OC	40µM	-	-	56µM	.	-
CCOc1cc(/C=N/NC(=O)C(=O)NC2CC2)cc(Br)c1O	8.9µM	-	-	-	-	-
O=C(N/N=C/c1ccccn1)c1cc(-c2ccncc2)nc2ccccc12	-	-	-	-	-	79.4µM
Cc1ccnc(SCC(=O)c2ccc([N+](=O)[O-])cc2)n1	13µM	-	-	45µM	-	?
O=C(NCCCCc1ccccc1)c1cccc(NC(=O)C2CCCC2)c1	.	-	-	.	.	.
Cc1ccc([N+](=O)[O-])cc1N=Nc1c(-c2ccc([N+](=O)[O-])cc2)[nH]n(C(N)=S)c1=O	?	?	-	?	-	31.6µM
CCC/C=C1/CCCOC(C(=O)NCc2ccccn2)(C(F)(F)F)C1 (stereo not drawn)	.	-	-	-	.	.
CCOC(=O)c1c(NC(=O)C(C)Sc2cn(CCNC(=O)c3ccccc3OC)c3ccccc23)sc2c1CCC2 (stereo not drawn)	?	-	-	.	.	8.91µM
COc1ccc(/C=N/n2cncn2)cc1COc1ccc(NC(C)=O)cc1	-[12.7 µM]	50.1µM	-	-	-[11.4 µM]	-
O=C(O)c1cc(-c2ccccn2)n[nH]1	-	-	-	?	-	45µM
COc1ccc2cc(C#N)c(SCC(=O)N3CCCC3)nc2c1	-	-	-	-	-	-
COc1ccc(N(C(=O)c2cc(OC)c(OC)c(OC)c2)S(=O)(=O)c2ccc(C)cc2)cc1	-	-	-	.	.	-
O=[N+]([O-])c1ccc(S(=O)(=O)Nc2nnc(C(F)(F)F)s2)cc1	45µM	-	-	-	-	-
O=C(N/N=C\C=C\c1ccco1)C1COc2ccccc2O1 (stereo not drawn)	?	?	-	39.8µM	.	?
Cc1ccc(C)c(CN2C(=O)c3ccccc3S(=O)(=O)c3ccc(C(=O)N4CCOCC4)cc32)c1	-	-	-	.	.	-
CCOC(=O)C1(C)C=C(Nc2ccc(Br)cc2)C(=O)N1c1ccccc1 (stereo not drawn)	?	-	-	.	.	-
CC(=O)Nc1ccc(C2NC(C(=O)O)CCC2C)cc1 (stereo not drawn)	.	.	.	-	.	.
Cc1ccc(C2C(C#N)=C(N)Oc3nc(-c4ccccc4)[nH]c32)o1 (stereo not drawn)	50µM	-	-	-	-	-
CC(C)C(CCNC1CCN(C)CC1)c1ccc(Cl)cc1 (stereo not drawn)	?	56µM	-	-	.	-
CS(=O)(=O)N(CC(=O)NC1CC1)C1CCCCC1	-	-	-	-	-	-
SMILES	G9a inh	JMJD2A Tudor	HP1b chromo inh	Sfp PPTase inh	L3MBTL1 block	BAZ2B block
CSCC[C@H](NC(=O)[C@H](CCCN=C(N)N)NC(=O)[C@@H]1CCCN1C(=O)[C@H](Cc1ccccc1)NC(=O)[C@H](C)NC(=O)[C@H](CC(C)C)NC(=O)[C@H](Cc1ccc(O)cc1)NC(=O)[C@H](CC(N)=O)NC(=O)[C@@H](N)CCSC)C(N)=O	.	.	.	-	.	.
CN(C)S(=O)(=O)c1ccc(C(=O)OCC2COC(C)(C)O2)cc1 (stereo not drawn)	-	-	-	-	.	-
CN1CCc2c(sc(N)c2C(=O)O)C1	28µM	-[11.4 µM]	-	28µM	-	-
CCc1nnc(NC(=O)CN2CCN(Cc3ccc(F)cc3)CC2)s1	-	?	-	-	-	-
CCOC1=C/C(=C/c2c(N)n3nc(CC(=O)N4CCCCC4)sc3nc2=O)C=CC1=O	50µM	?	-	-	.	?
CC(C)n1cc(CNC(=O)C2CCC(=O)N(Cc3ccccc3F)C2)cn1 (stereo not drawn)	-	-	-	-	.	-
CCCN1C(=O)c2ccccc2CC1(C)C(=O)NC1CCCCC1 (stereo not drawn)	-	-	-	.	.	-
CCCOc1ccc(-c2nc(=S)[nH][nH]2)cc1	.	?	-	50µM	.	-
O=C(O)c1ccc(N2CCCCC2)cc1O	.	-	-	-	-	-
COc1ccc(NC(=O)/C(Cl)=C(/Cl)S(=O)Cc2ccc(Cl)cc2)cn1 (stereo not drawn)	11.2µM	-	-	11.2µM	-	-
CCOc1ccc(NC(=O)CN(C)C(=O)c2cc([N+](=O)[O-])ccc2Sc2ccccc2)cc1OCC	.	?	-	.	.	.
O=C(NCc1ccco1)C1CCCN(c2nnc(-n3cccc3)s2)C1 (stereo not drawn)	-	56.2µM	?	-	.	?
COc1ccc(CNC(=O)C(=O)NCC(c2cccs2)S(=O)(=O)c2ccc(C)cc2)cc1 (stereo not drawn)	-	-	-	.	.	-
COc1cccc(N=c2oc3ccc(OC)cc3cc2-c2nc3ccccc3[nH]2)c1	-	?	-	?	.	-
COc1cc(C2C3=C(CC(c4ccco4)CC3=O)Nc3ccccc3N2C(C)=O)cc(OC)c1OC (stereo not drawn)	?	?	-	18µM	-	?
CC(=O)N1CCN(c2ccc(Nc3ncnc4c3oc3ccccc34)cc2)CC1	?	-	-	-	-	?
NN/C(=C\[N+](=O)[O-])Nc1ccccc1	20µM	-	-	-	?	56.2µM
Cc1ccc(CNC(=O)c2ccc3c(c2)nc(C)n3-c2cccc(F)c2)cc1	-	-	-	.	.	-
Cc1ccc(/C=N/NC(=O)c2cc(-c3ccncc3)nc3ccccc23)o1	44.7µM	-	-	-	.	?
